Measured values as given in PubChem BioAssay AID2112 (National Center for Advancing Translational Sciences (NCATS), 2009).
The campaign covered roughly 240,000 compounds. About 15 (0.006%) were called active. Calls follow the shape of the dose curve; as a rule, active = well fitted inhibition curve with a large enough effect; inconclusive = small, poorly fitted or top-dose-only effect, or effect the other way, or another doubt; inactive = no such curve, though single readings can be large or run the other way. The list is a sample of the results. Where a SMILES comes first, the peptide text is derived from it.

Target: Lysosomal alpha-glucosidase (Homo sapiens) (UniProt P10253)
Assay: qHTS Assay for Inhibitors and Activators of Human alpha-Glucosidase From Spleen Homogenate;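 also: 0% = enzyme with vehicle and -100% = no enzyme basal signal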
Details: 4-MU-alpha-glucoside fluorescence; series mostly up to 79.9 µM; activity change, negative = inhibition: at the top concentration
Excerpt: NIH Chemical Genomics Center [NCGC] NIH Molecular Libraries Probe Production Centers Network [MLPCN] MLPCN Grant: R03 MH084841-01 Assay Submitter (PI): Wei Zheng NCGC Assay Overview: Alpha-glucosidase is responsible for the hydrolysis of terminal, non-reducing 1,4-linked alpha-D-glucose residues, which releases alpha-D-glucose. It is a lysosomal hydrolase that is required for the degradation of a small percentage (1-3%) of cellular glycogen in humans. Deficiency of this enzyme results in glycogen-storage disease type II (GSDII), also referred to as Pompe disease, an autosomal recessive disorder. Structurally normal glycogen is accumulated in the lysosomes and cytoplasm in affected patients, primarily in muscle tissues. Excessive glycogen storage within lysosomes may interrupt normal functioning of other organelles and leads to cellular injury. In turn, this leads to enlargement and dysfunction of the entire organ involved (eg: cardiomyopathy and muscle weakness). It has been reported that the improper folding and trafficking of alpha-glucosidase resulting from genetic mutations may account for a significant number of Pompe patients. […] We optimized this alpha-glucosidase assay in 1536-well plate format for identification of novel small molecule inhibitors or activators with structures other than the sugar analogs in order to develop new pharmacological chaperones. In particular, this assay is directed towards discovering compounds active in a more natural setting, tissue homogenate, that may have been missed by screens of the purified enzyme under more stringent conditions.
NCGC Assay Protocol Summary: This is a fluorogenic enzyme assay with 4-methylumbelliferyl-alpha-D-glucopyranoside as the substrate and human spleen homogenate containing alpha-glucosidase as the enzyme preparation. Upon hydrolysis of this fluorogenic substrate, the resulting product, 4-methylumbelliferone (which excites at 365 nm and emits at 440 nm) can be detected by a fluorescence plate reader. Data were normalized to the controls for basal activity (without enzyme) and 100% activity (with enzyme). The AC50 values were determined from concentration-response data modeled with the standard Hill equation. Assay buffer: 50 mM citric acid (titrated with potassium phosphate to pH 5.0), 0.01% Tween-20 (pH 5.0 is an optimal condition for this enzyme assay) 1536-well assay protocol for the alpha-glucosidase from human spleen homogenate: (1) Add 2 ul/well spleen homogenate (1 ug) (2) Add 23 nL compounds in DMSO solution. The final titration was 0.5 nM to 58 uM. (3) Add 2 ul of substrate (1 mM final) (4) Incubate at 37 C for 40 min (5) Add 2 ul stop solution (1M NaOH and 1M Glycine mixture, pH 10) (6) Detect the assay plate in a ViewLux plate reader (PerkinElmer) with Ex=365 nm and Em=440nm. Keywords: Alpha-glucosidase, Pompe Disease, pharmacological chaperone, chaperone therapy, high throughput screening, alpha-glucosidase inhibitor, MLSMR, MLSCN, NIH Roadmap, qHTS and NCGC

SMILES | activity change, negative = inhibition
Cc1nc(-c2ccccc2)sc1-c1nc(-c2ccccc2)ncc1S(=O)(=O)c1ccccc1 | -0.37% (inactive)
CO[C@@]12[C@@H](COC(N)=O)C3=C(C(=O)C(C)=C(N)C3=O)N1C[C@@H]1N[C@@H]12 | -0.0282% (inactive)
Cc1ccc2nc(/C(C#N)=C\c3ccc(OC(=O)c4cccs4)cc3)[nH]c2c1 | -2.6% (inactive)
COc1c(O)c2c(=O)cc(OC)c3c4c(OC)cc(=O)c5c(O)c(OC)c6c(c(c1C[C@@](C)(O)[C@H]6C(C)=O)c23)c54 | -8.94% (inactive)
Clc1ccc(C[n+]2cc(-c3ccc(Cl)cc3)n3c2CCC3)cc1 | -3.89% (inactive)
COc1ccc(NC2=CC(=S)NC(C)(C)C2)cc1 | 0.55% (inactive)
O=C(NCC1CC1)C1(C(F)(F)F)C/C(=C\CCO)CCCO1 (centres undefined) | 3.72% (inactive)
COc1cc2[nH]c(=O)n(Cc3ccc(C(=O)NC4CCN(Cc5ccccc5)CC4)cc3)c(=O)c2cc1OC | -0.526% (inactive)
COC(=O)C(CC(C)C)NS(=O)(=O)c1cc(Br)ccc1Br (centres undefined) | 3.71% (inactive)
C=C1CCN(Cc2ccc(OC)cc2)S(=O)(=O)c2ccccc21 | -11.5% (inactive)
CCOc1cc(C2C(C(=O)OC(C)C)=C(C)NC3=C2C(=O)CCC3)cc([N+](=O)[O-])c1O (centres undefined) | 1.08% (inactive)
Cc1ccccc1N/C(SCc1ccc(Cl)cc1)=C(/C#N)C(N)=O | 3.19% (inactive)
Cc1c(-c2ccccc2)n[nH]c1C(=O)N=Nc1c(O)[nH]c2ccccc12 | -7.29% (inactive)
Cc1cc(C)c(NC(=O)CN2C(=O)NC(Cc3ccccc3)C2=O)c(C)c1 (centres undefined) | 1.21% (inactive)
CC(=O)c1c(N2CCN(c3ccc(F)cc3)CC2)nc(=S)n(-c2ccccc2)c1C | 6.73% (inactive)
O=C(CP(=O)(c1ccccc1)c1ccccc1)N1CCOCC1 | -1.35% (inactive)
Cc1nn(CCOc2ccc(Br)cc2)c(C)c1[N+](=O)[O-] | 5.99% (inactive)
COc1cc(OC)c2c(C)cc(=O)oc2c1C(CCN1CCCCC1)c1ccc(N(C)C)cc1 (centres undefined) | 2.28% (inactive)
Cc1ccc(-c2nc(C)sc2CC(=O)OCC(=O)Nc2c(F)cccc2F)cc1 | 0.406% (inactive)
CCCCCCCC[C@@H](O)/C=C/C=C/C=C\[C@@H](O)CCCC(=O)O | 1.53% (inactive)
COc1ccc(CN2CCC(=O)c3ccccc3S2(=O)=O)cc1 | -5.9% (inactive)
COc1ccc(C2CC(O)(c3ccccc3)Oc3cc(C)cc(C)c32)cc1 (centres undefined) | -2.15% (inactive)
COC(=O)[C@@]1(C)C=C[C@@H](Cc2ccccc2)N1C(C)=O | -11.6% (inactive)
O=C(C1CCN(c2nnc(-n3cccc3)s2)CC1)N1CCc2ccccc2C1 | -3.74% (inactive)
O=C(CSc1ccccn1)Nc1nc2c(ccc3ccccc32)s1 | -2.23% (inactive)

SMILES | activity change, negative = inhibition
CC(C)C(NS(=O)(=O)c1ccc(-c2ccc(Br)cc2)cc1)C(=O)O (centres undefined) | 9.33% (inactive)
C[C@@H](O)[C@@H]1NC(=O)[C@H](CCCCN)NC(=O)[C@H](Cc2c[nH]c3ccccc23)NC(=O)[C@H](Cc2ccccc2)NC(=O)[C@H](Cc2ccccc2)NC(=O)[C@H](CC(N)=O)NC(=O)[C@H](CCCCN)NC(=O)[C@@H](NC(=O)[C@@H]2CCCN2)CSSC[C@@H](C(=O)N[C@@H](CCCCN)C(=O)O)NC(=O)[C@H](CO)NC(=O)[C@H](CO)NC(=O)[C@H](Cc2ccccc2)NC1=O (HELM PEPTIDE1{P.C.K.N.F.F.W.K.T.F.S.S.C.K}$PEPTIDE1,PEPTIDE1,2:R3-13:R3$$$V2.0) | 6.58% (inactive)
CSc1ccccc1N1CCN(CCCCCC(=O)NC2CCCc3ccccc32)CC1 (centres undefined) | -1.62% (inactive)
CC[C@H](C)[C@H](NC(=O)[C@H](Cc1ccc(O)cc1)NC(=O)[C@@H](NC(=O)[C@H](CCCN=C(N)N)NC(=O)[C@@H](N)CC(=O)O)C(C)C)C(=O)N[C@@H](Cc1cnc[nH]1)C(=O)N1CCC[C@H]1C(=O)N[C@@H](Cc1ccccc1)C(=O)O | -2.98% (inactive)
Cc1ccc2c(c1)C(c1ccccc1)N(C(=O)c1ccc(S(=O)(=O)N3CCOCC3)cc1)CC(=O)N2 (centres undefined) | 3.75% (inactive)
COC(=O)[C@@]1(Cc2ccccc2)[C@H]2c3cc(C(=O)N(C)C)n(CCSCCO)c3C[C@H]2CN1C(=O)c1ccccc1 | 0.272% (inactive)
Cc1ccc(CNC(=O)C2(C(F)(F)F)C/C(=C\CCO)CCCO2)o1 (centres undefined) | -3.58% (inactive)
O=C(c1cc(C(F)(F)F)cc(C(F)(F)F)c1)N1CCC2(CCCN(c3ccccn3)C2)CC1 | 2.45% (inactive)
CCCN1CCC(=O)N(C(CSc2ccc(OC)cc2)Cc2ccccc2)CC1 (centres undefined) | -8.71% (inactive)
CCCCNC(=S)N/N=C1\CCCCc2ccccc21 | -7.3% (inactive)
C=CCCN(C(Cc1ccccc1)C(=O)OC)S(=O)(=O)c1cc(Br)ccc1Br (centres undefined) | 0.718% (inactive)
Cc1ccccc1Nc1scc(-c2ccc(Br)cc2)[n+]1-c1ccccc1C | -4.94% (inactive)
Cc1nc(C(=O)N2CCCC(C(=O)c3ccc(Cl)cc3)C2)cs1 (centres undefined) | 1.42% (inactive)
CC1=CC(=C(C#N)c2nc3ccccc3s2)C=C(C)N1c1ccc(F)cc1F | 1.11% (inactive)
Cc1cc(C(=O)OCC(=O)Nc2nccs2)c2ccccc2n1 | 2.11% (inactive)
O=C1NC(=Nc2ccc(Cl)cc2)SC1Cc1cccc(Cl)c1Cl (centres undefined) | -5.67% (inactive)
Cc1ccc(S(=O)(=O)N(CC(=O)Nc2cccc([N+](=O)[O-])c2)Cc2ccc(Cl)cc2)cc1 | 2.83% (inactive)
COc1ccc(C2=Nc3cc(C)ccc3OC2)cc1 | -4.38% (inactive)
CCOC(=O)Cn1c(=O)sc2cccc(Cl)c21 | -7.95% (inactive)
CCN(CC)CCNC(=O)c1sc2ncn(CC(=O)Nc3ccc(C)c(Cl)c3)c(=O)c2c1C | -3.52% (inactive)
Cc1cccc2c1-c1sc(C(=O)NCCCN3CCc4ccccc4C3)cc1CO2 | 18.1% (inactive)
O=C1/C(=C/c2coc3ccc(O)cc3c2=O)SC(=S)N1c1ccccc1 | 4.43% (inactive)
CC[C@H](C)[C@H](NC(=O)[C@H](CCCNC(=N)N)NC(=O)[C@H](CCCNC(=N)N)NC(=O)[C@H](CC(C)C)NC(=O)[C@H](Cc1ccccc1)NC(=O)CNC(=O)CNC(=O)[C@@H](N)Cc1ccc(O)cc1)C(=O)N[C@@H](CCCNC(=N)N)C(=O)N1CCC[C@H]1C(=O)N[C@@H](CCCCN)C(=O)N[C@@H](CC(C)C)C(=O)N[C@@H](CCCCN)C(=O)N[C@@H](Cc1c[nH]c2ccccc12)C(=O)N[C@@H](CC(=O)O)C(=O)N[C@@H](CC(N)=O)C(=O)N[C@@H](CCC(N)=O)C(=O)O | -9.54% (inactive)
COc1ccc(-c2ccc(C3C4C=CCCC4(C)C(=O)N3Cc3ccccc3)c(F)c2)cc1OC (centres undefined) | -2.95% (inactive)
